# In PubChem BioAssay (EPA / NIEHS):
# Results filed as inconclusive are left out. The source made the active and inactive calls. Rule for the calls, unless noted: active = hit-call score of the fitted dose curve at least 0.9, where 1 is the maximum; inactive = score below 0.9.
# Legend:
# [1] = ACEA_ER_80hr: ACEA Biosciences xCELLigence Real-Time Cell Analysis on Estrogen Receptor Agonism for Proliferation (AID 2282667; active = hit-call score of the fitted dose curve at least 0.9, where 1 is the maximum); conditions: T47D proliferation, impedance (xCELLigence), 80 h
# Method in brief: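 Impedance readout (RT-CES) of T47D proliferation at 80 h post-dose; gain of signal vs DMSO baseline. Compounds: 8 conc, 1:4 serial, top 100 uM final, ≤0.5% DMSO; biological duplicate.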
# [2] = APR_HepG2_CellCycleArrest_24hr: Apredica 24-hour HepG2 Assay for Cell Cycle Arrest (AID 2282905); conditions: imaging, actives raise or lower the signal;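 note: cell cycle arrest scored as ratio of 2N to 4N nuclear DNA content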
# Method in brief: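 Readout: Hoechst 33342 nuclear DNA content by high-content fluorescent imaging, six images/well, 20x. Human HepG2 liver cells, 24 hr compound exposure, 0.39–200 uM, final DMSO 0.5% v/v. Gain or loss fitted relative to DMSO baseline.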
# [3] = APR_HepG2_NuclearSize_24hr: Apredica 24-hour HepG2 Assay for Nuclear Size (AID 2282907); conditions: high-content imaging, actives raise or lower the signal
# Method in brief: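 Read-out: nuclear diameter from Hoechst 33342 (2 ug/mL) imaging of fixed HepG2 cells, 20x, six fields/well. Compounds ran at 0.39–200 uM for 24 hr, 0.5% DMSO final. Gain or loss was fitted bidirectionally relative to the DMSO baseline.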
# [4] = APR_HepG2_CellLoss_24hr: Apredica 24-hour HepG2 Assay for Cell Loss (AID 2282908); conditions: high-content imaging;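 for AC50: fit in both directions so a hit may be cell loss or gain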
# Method in brief: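 Read-out: Hoechst 33342-stained nuclei counted by automated fluorescence imaging after formaldehyde fixation and Triton permeabilization. Ten concentrations, 0.39 to 200 uM, duplicate wells, 0.5% DMSO final. Gain or loss of signal fitted relative to DMSO baseline.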
# [5] = APR_HepG2_MicrotubuleCSK_24hr: Apredica 24-hour HepG2 Assay for Microtubule CSK Stabilty (AID 2282909); conditions: HepG2 microtubule cytoskeleton imaging, actives raise or lower the signal
# Method in brief: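 Read-out: alpha-tubulin immunofluorescence intensity by automated high-content imaging of fixed HepG2 cells after 24 h compound treatment. Ten concentrations, 0.39 to 200 uM, in duplicate; DMSO 0.5% v/v. Taxol positive control; DMSO-normalized bidirectional curve fitting.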
# [6] = APR_HepG2_MitoticArrest_24hr: Apredica 24-hour HepG2 Assay for Mitotic Arrest (AID 2282910); conditions: high-content imaging, actives raise or lower the signal
# Method in brief: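 Treatment lasted 24 hr in the human HepG2 line at 0.39–200 uM, solvent held at 0.5% DMSO. Fixed cells were stained with Hoechst 33342 and anti-phospho-histone H3, imaged at 20x, and analysed by gain- or loss-of-signal fitting against DMSO.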
# [7] = APR_HepG2_MitoMembPot_24hr: Apredica 24-hour HepG2 Assay for Mitochondrial Membrane Potential (AID 2282911); conditions: imaging, actives raise or lower the signal
# Method in brief: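 HepG2, 24 hr dosing, 10 concentrations 0.39–200 uM, 0.5% DMSO final. Live-cell MitoTracker Red CMXRos 250 nM 30 min, then 3.7% formaldehyde fix. HCS fluorescence imaging, 20x; bidirectional fit vs DMSO baseline.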
# [8] = APR_HepG2_MitoMass_24hr: Apredica 24-hour HepG2 Assay for Mitochondrial Mass (AID 2282912); conditions: high-content imaging, actives raise or lower the signal
# Method in brief: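 HepG2, 24 hr dosing, 10 concentrations 0.39–200 uM in duplicate, DMSO 0.5% final. MitoTracker Red CMXRos 250 nM, 30 min pre-fix; 3.7% formaldehyde fix. Imaging-based fluorescence intensity; gain/loss fit vs DMSO baseline.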
# [9] = APR_HepG2_p53Act_24hr: Apredica 24-hour HepG2 Assay for p53 Activation (AID 2282913); conditions: high-content imaging, actives raise or lower the signal;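 note: p53 protein immunofluorescence averaged per cell in HepG2 with Hoechst nuclei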
# Method in brief: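 Read-out: Cy5 immunofluorescence for p53 in fixed, permeabilized HepG2, imaged by HCS with Hoechst-defined nuclei. Dosing was 24 hr at 0.39–200 uM in 0.5% DMSO. Curves were fitted bidirectionally relative to DMSO.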
# [10] = APR_HepG2_CellCycleArrest_72hr: Apredica 72-hour HepG2 Assay for Cell Cycle Arrest (AID 2282914); conditions: high-content imaging, actives raise or lower the signal
# Method in brief: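 HepG2, 72 hr exposure, 10-point 0.39–200 uM, duplicate, 0.5% DMSO final. Fix 3.7% formaldehyde 30 min RT, Triton X-100 0.5%, Hoechst 33342 2 ug/mL. ArrayScan 20x, six fields/well; DNA content per nucleus; bidirectional fit vs DMSO.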
Structure (SMILES),outcome [1],outcome [2],outcome [3],AC50 [4],outcome [5],outcome [6],AC50 [7],outcome [8],outcome [9],outcome [10],outcome [4],outcome [7],AC50 [10],AC50 [2],AC50 [1],AC50 [5],AC50 [6]
CCOC(=O)C(C)(C)Oc1ccc(Cl)cc1,inactive,inactive,inactive,115 µM (active),inactive,inactive,121 µM (active),inactive,inactive,inactive,,,,,,,
C[Si]1(C)O[Si](C)(C)O[Si](C)(C)O[Si](C)(C)O1,inactive,inactive,inactive,,inactive,inactive,,inactive,inactive,inactive,inactive,inactive,,,,,
OC[C@@H](O)[C@@H](O)[C@H](O)[C@H](O)CO,inactive,inactive,inactive,,inactive,inactive,,inactive,inactive,inactive,inactive,inactive,,,,,
O=C(OCCCCCOC(=O)c1ccccc1)c1ccccc1,inactive,inactive,inactive,,inactive,inactive,,inactive,inactive,,inactive,inactive,103 µM (active),,,,
O=c1[nH]cc(F)c(=O)[nH]1,inactive,,inactive,,inactive,inactive,,inactive,inactive,,inactive,inactive,1.52 µM (active),1.06 µM (active),,,
Cc1ccc(C)c(C)c1,inactive,inactive,inactive,,inactive,inactive,,inactive,inactive,inactive,inactive,inactive,,,,,
Nc1ccc(S(=O)(=O)c2ccc(N)cc2)cc1,inactive,inactive,inactive,,inactive,inactive,,inactive,inactive,inactive,inactive,inactive,,,,,
Cc1nc(-c2ccc3c(c2)CCN(CCC2CCC(NC(=O)/C=C/c4ccc(F)cc4)CC2)CC3)no1 (stereo not given),inactive,inactive,inactive,,inactive,inactive,,inactive,inactive,inactive,inactive,inactive,,,,,
CCCCCCCCCCCC(=O)OC,inactive,inactive,inactive,,inactive,inactive,,inactive,inactive,inactive,inactive,inactive,,,,,
COCCOC[C@H](CC1(C(=O)NC2CCC(C(=O)O)CC2)CCCC1)C(=O)Oc1ccc2c(c1)CCC2 (stereo not given in full),inactive,inactive,inactive,,inactive,inactive,,inactive,inactive,inactive,inactive,inactive,,,,,
O=C(N[C@@H](Cc1ccccc1)[C@@H](O)C(=O)N1C[C@@H](O)[C@@H](O)C1)c1cc2cc(Cl)ccc2[nH]1,inactive,inactive,inactive,,inactive,inactive,86.4 µM (active),inactive,inactive,,inactive,,91.7 µM (active),,,,
Oc1ccc2c(c1)OC[C@@H](N1CCC(O)(c3ccc(F)cc3)CC1)[C@H]2O,inactive,inactive,inactive,,inactive,inactive,58.7 µM (active),inactive,inactive,inactive,inactive,,,,,,
CCCCCCCCCCC,inactive,inactive,inactive,,inactive,inactive,,inactive,inactive,inactive,inactive,inactive,,,,,
CCCCCCCCCCCCCCCC,inactive,inactive,inactive,,inactive,inactive,,inactive,inactive,inactive,inactive,inactive,,,,,
CCOC(=O)CCC(=O)OCC,inactive,inactive,inactive,,inactive,inactive,,inactive,inactive,inactive,inactive,inactive,,,,,
CC1(C)NC(=O)NC1=O,inactive,inactive,inactive,,inactive,inactive,,inactive,inactive,inactive,inactive,inactive,,,,,
CCCc1cc(=O)[nH]c(=S)[nH]1,,inactive,inactive,,inactive,inactive,,inactive,inactive,inactive,inactive,inactive,,,0.747 µM (active),,
CCCCCCOCCO,inactive,inactive,inactive,,inactive,inactive,,inactive,inactive,inactive,inactive,inactive,,,,,
Cc1oc(-c2ccccc2)nc1CCOc1cccc2c1ccn2CCC(=O)O,inactive,inactive,inactive,,inactive,inactive,,inactive,inactive,inactive,inactive,inactive,,,,,
Cc1ccc(Cl)cc1,inactive,inactive,inactive,,inactive,inactive,,inactive,inactive,inactive,inactive,inactive,,,,,
CCCCCCCCCCCCCO,inactive,inactive,inactive,138 µM (active),,,,inactive,inactive,,,inactive,52.3 µM (active),,,117 µM (active),107 µM (active)
FC(F)(F)C(F)(F)C(F)(F)C(F)(F)C(F)(F)C(F)(F)CCI,inactive,inactive,inactive,,inactive,inactive,,inactive,inactive,inactive,inactive,inactive,,,,,
